The subject of one assay is LEGO organoid PT (PTEN-/-; TP53-/-). The assay is described as follows: bioluminescence (viable cell) signal fold change after vs before treatment, normalised to DMSO (ratio); higher = more tumour cell growth / less inhibition. The following applies: 10 µM; treatment time 6 days. As for the experimental part: (§1)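 Luc2-labelled iPSC-derived glioblastoma-like organoids (LEGOs, genotypes PT = PTEN-/-;TP53-/-, PTCC = plus CDKN2A/B-/-, PTN = plus NF1-/-) were treated with 10 uM drug for 6 days (applied every other day) at 37 C. Bioluminescence imaging was done before treatment and 2 days after the last dose. BLI signals were normalised to the DMSO control on the same day and then to the pre-treatment signal (N=3).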
For the compound `C[C@@H](O[C@H]1OCCN(Cc2nc(=O)[nH][nH]2)[C@H]1c1ccc(F)cc1)c1cc(C(F)(F)F)cc(C(F)(F)F)c1` [Aprepitant], the bioluminescence stood at 0.86.
As for `CCC1(c2ccccc2)C(=O)NCNC1=O` [Primidone], the bioluminescence was determined as 0.985.
Still for that read-out and setting: the result for `CC(=O)c1c(C)c2cnc(Nc3ccc(N4CCNCC4)cn3)nc2n(C2CCCC2)c1=O.O=S(=O)(O)CCO` [Palbociclib Isethionate] reads 3.4; that for `CCCNS(=O)(=O)Nc1ncnc(OCCOc2ncc(Br)cn2)c1-c1ccc(Br)cc1` [Macitentan], 1.16; that for `CN[C@H]1CC[C@@H](c2ccc(Cl)c(Cl)c2)c2ccccc21.Cl` [Sertraline hydrochloride], 0.66.
Same read-out and setting: with `N=C(N)NCCCC[C@@H]1NC(=O)CCSSC[C@@H](C(N)=O)NC(=O)[C@@H]2CCCN2C(=O)[C@H](Cc2c[nH]c3ccccc23)NC(=O)[C@H](CC(=O)O)NC(=O)CNC1=O` [Eptifibatide] the figure was 1.89; with `C[C@H]1[C@H](NC(=O)/C(=N\OC(C)(C)C(=O)O)c2csc(N)n2)C(=O)N1S(=O)(=O)O` [Aztreonam], 1.04.
Regarding `CN1CC(=O)N2[C@H](c3ccc4c(c3)OCO4)c3[nH]c4ccccc4c3C[C@@H]2C1=O` [Tadalafil], the bioluminescence was determined as 1.59.
Turning to `Nc1cccc2c1CN(C1CCC(=O)NC1=O)C2=O` (stereo not drawn) [Lenalidomide], the bioluminescence came out at 2.02.
The same measure, in the same setting: the result for `CC[C@@]1(O)C(=O)OCc2c1cc1n(c2=O)Cc2cc3c(CN(C)C)c(O)ccc3nc2-1.Cl` [Topotecan hydrochloride] reads 1.39.

In a further assay the test system is LEGO organoid PTCC (PTEN-/-; TP53-/-; CDKN2A-/-; CDKN2B-/-). Described as above. The following applies: 10 µM; treatment time 6 days. As for the experimental part: as §1
For the compound `O=C(O)c1cc(/N=N/c2ccc(S(=O)(=O)Nc3ccccn3)cc2)ccc1O` [Sulfasalazine], the bioluminescence stood at 1.43.
The same measure, in the same setting: with `CCc1c2c(nc3ccc(OC(=O)N4CCC(N5CCCCC5)CC4)cc13)-c1cc3c(c(=O)n1C2)COC(=O)[C@]3(O)CC.Cl.O.O.O` [Irinotecan hydrochloride trihydrate] the figure was 0.793; with `CO/N=C(\C(=O)N[C@@H]1C(=O)N2C(C(=O)[O-])=C(C[N+]3(C)CCCC3)CS[C@H]12)c1csc(N)n1.Cl.Cl.O` [Cefepime Dihydrochloride Monohydrate], 0.833.
Take `Cl.OC[C@H]1NC[C@H](O)[C@@H](O)[C@H]1O` [Migalastat hydrochloride]: the bioluminescence was found to be 0.51.
In the case of `O=C(O)Cc1ccccc1Nc1c(Cl)cccc1Cl` [Diclofenac], the bioluminescence stood at 1.13.
For `Cc1nc(Nc2ncc(C(=O)Nc3c(C)cccc3Cl)s2)cc(N2CCN(CCO)CC2)n1` [Dasatinib], the bioluminescence is 0.977.
`Cc1ccccc1C(OCCN(C)C)c1ccccc1.Cl` (stereo not drawn) [Orphenadrine hydrochloride]: the bioluminescence stood at 1.18.
Regarding `Cc1ccccc1C(OCCN(C)C)c1ccccc1.O=C(O)CC(O)(CC(=O)O)C(=O)O` (stereo not drawn) [Orphenadrine Citrate], the bioluminescence is 2.65.
On the same count and under the same terms, the result for `CCCCCCCCc1ccc(CCC(N)(CO)CO)cc1.Cl` [Fingolimod hydrochloride] reads 1.07; that for `Cl.OC(CCN1CCCC1)(c1ccccc1)C1CCCCC1` (stereo not drawn) [Procyclidine hydrochloride], 0.919.
Turning to `C[C@]12C=CC(=O)C=C1CC[C@@H]1[C@@H]2C(=O)C[C@@]2(C)[C@H]1CC[C@]2(O)C(=O)CO` [Prednisone], the bioluminescence stood at 0.989.
For `Cl.N=C(N)NC(=O)Cc1c(Cl)cccc1Cl` [Guanfacine hydrochloride], the bioluminescence was found to be 1.24.
The same measure, in the same setting: the result for `NC(=O)c1ncn([C@@H]2O[C@H](CO)[C@@H](O)[C@H]2O)n1` [Ribavirin] reads 1.89; that for `C[C@@](Cc1ccc(O)c(O)c1)(NN)C(=O)O.O` [Carbidopa Hydrate], 0.96.
Turning to `O=C(CCCN1CC=C(n2c(=O)[nH]c3ccccc32)CC1)c1ccc(F)cc1` [Droperidol], the bioluminescence turned out to be 0.69.
Still for that read-out and setting: the result for `CCCOc1ccc(S(=O)(=O)NCCC2CCCN2C)cc1-c1nc2c(CCC)nn(C)c2c(=O)[nH]1` (stereo not drawn) [Udenafil] reads 1.32; that for `CC[C@@H]1/C=C(\C)C[C@H](C)C[C@H](OC)[C@H]2O[C@@](O)(C(=O)C(=O)N3CCCC[C@H]3C(=O)O[C@H](/C(C)=C/[C@@H]3CC[C@H](Cl)[C@H](OC)C3)[C@H](C)[C@@H](O)CC1=O)[C@H](C)C[C@@H]2OC` [Pimecrolimus], 0.535; that for `N#Cc1ccc2[nH]cc(CCCCN3CCN(c4ccc5oc(C(N)=O)cc5c4)CC3)c2c1` [Vilazodone], 1.83.
The same measure, in the same setting: with `CS(=O)(=O)CCNCc1ccc(-c2ccc3ncnc(Nc4ccc(OCc5cccc(F)c5)c(Cl)c4)c3c2)o1.Cc1ccc(S(=O)(=O)O)cc1.Cc1ccc(S(=O)(=O)O)cc1` [Lapatinib Ditosylate] the figure was 1.03; with `Cc1cccc(C)c1OCC(=O)N[C@@H](Cc1ccccc1)[C@@H](O)C[C@H](Cc1ccccc1)NC(=O)[C@H](C(C)C)N1CCCNC1=O` [Lopinavir], 0.969; with `CN(C)CCc1c[nH]c2ccc(C[C@H]3COC(=O)N3)cc12` [Zolmitriptan], 1.52.
Consider `CCC1=C[C@@H]2CN(C1)Cc1c([nH]c3ccccc13)[C@@](C(=O)OC)(c1cc3c(cc1OC)N(C)[C@H]1[C@@](O)(C(=O)OC)[C@H](OC(C)=O)[C@]4(CC)C=CCN5CC[C@]31[C@@H]54)C2.O=C(O)[C@H](O)[C@@H](O)C(=O)O.O=C(O)[C@H](O)[C@@H](O)C(=O)O` [Vinorelbine Tartrate], for which the bioluminescence amounted to 1.06.
Take `NC(=O)N1c2ccccc2CC(=O)c2ccccc21` [Oxcarbazepine]: the bioluminescence worked out at 0.951.
On to `O=C1CCc2ccc(OCCCCN3CCN(c4cccc(Cl)c4Cl)CC3)cc2N1` [Aripiprazole], for which the bioluminescence came out at 0.382.
In the case of `O=NN(CCCl)C(=O)NC1CCCCC1` [Lomustine], the bioluminescence was determined as 1.17.
Turning to `CC1=C(CC(=O)O)c2cc(F)ccc2/C1=C\c1ccc(S(C)=O)cc1` (stereo not drawn) [Sulindac], the bioluminescence worked out at 1.38.
For `NS(=O)(=O)c1cc2c(cc1Cl)N=CNS2(=O)=O` [Chlorothiazide], the bioluminescence amounted to 1.63.
As to `Cc1cn(-c2cc(NC(=O)c3ccc(C)c(Nc4nccc(-c5cccnc5)n4)c3)cc(C(F)(F)F)c2)cn1` [Nilotinib], the bioluminescence amounted to 1.4.
Consider `C[C@@H](O[C@H]1OCCN(Cc2nc(=O)[nH][nH]2)[C@H]1c1ccc(F)cc1)c1cc(C(F)(F)F)cc(C(F)(F)F)c1` [Aprepitant], for which the bioluminescence came to 0.644.
For `CCC1(c2ccccc2)C(=O)NCNC1=O` [Primidone], the bioluminescence was determined as 0.824.
`CC(=O)c1c(C)c2cnc(Nc3ccc(N4CCNCC4)cn3)nc2n(C2CCCC2)c1=O.O=S(=O)(O)CCO` [Palbociclib Isethionate]: the bioluminescence came out at 2.84.
For the compound `CCCNS(=O)(=O)Nc1ncnc(OCCOc2ncc(Br)cn2)c1-c1ccc(Br)cc1` [Macitentan], the bioluminescence came to 0.835.
Take `CN[C@H]1CC[C@@H](c2ccc(Cl)c(Cl)c2)c2ccccc21.Cl` [Sertraline hydrochloride]: the bioluminescence is 0.888.
Still for that read-out and setting: the result for `N=C(N)NCCCC[C@@H]1NC(=O)CCSSC[C@@H](C(N)=O)NC(=O)[C@@H]2CCCN2C(=O)[C@H](Cc2c[nH]c3ccccc23)NC(=O)[C@H](CC(=O)O)NC(=O)CNC1=O` [Eptifibatide] reads 0.768.
Take `C[C@H]1[C@H](NC(=O)/C(=N\OC(C)(C)C(=O)O)c2csc(N)n2)C(=O)N1S(=O)(=O)O` [Aztreonam]: the bioluminescence worked out at 0.795.
Still for that read-out and setting: with `CN1CC(=O)N2[C@H](c3ccc4c(c3)OCO4)c3[nH]c4ccccc4c3C[C@@H]2C1=O` [Tadalafil] the figure was 1.47; with `Nc1cccc2c1CN(C1CCC(=O)NC1=O)C2=O` (stereo not drawn) [Lenalidomide], 4.82; with `CC[C@@]1(O)C(=O)OCc2c1cc1n(c2=O)Cc2cc3c(CN(C)C)c(O)ccc3nc2-1.Cl` [Topotecan hydrochloride], 0.236.
